From PubChem
Sampled rows, rich in hits. Any-hit rate of the full collection: about 15%.
12-LOX inh = inhibitors of human 12S-lipoxygenase ALOX12 | 580,000 compounds, 1.1% hits | purified 12hLO, xylenol orange hydroperoxide absorbance | AID 1671190 | Potency, µM (doses to about 108 µM), most hits filed as inhibitors | P18054
Target sequence (P18054 whole entry, looked up): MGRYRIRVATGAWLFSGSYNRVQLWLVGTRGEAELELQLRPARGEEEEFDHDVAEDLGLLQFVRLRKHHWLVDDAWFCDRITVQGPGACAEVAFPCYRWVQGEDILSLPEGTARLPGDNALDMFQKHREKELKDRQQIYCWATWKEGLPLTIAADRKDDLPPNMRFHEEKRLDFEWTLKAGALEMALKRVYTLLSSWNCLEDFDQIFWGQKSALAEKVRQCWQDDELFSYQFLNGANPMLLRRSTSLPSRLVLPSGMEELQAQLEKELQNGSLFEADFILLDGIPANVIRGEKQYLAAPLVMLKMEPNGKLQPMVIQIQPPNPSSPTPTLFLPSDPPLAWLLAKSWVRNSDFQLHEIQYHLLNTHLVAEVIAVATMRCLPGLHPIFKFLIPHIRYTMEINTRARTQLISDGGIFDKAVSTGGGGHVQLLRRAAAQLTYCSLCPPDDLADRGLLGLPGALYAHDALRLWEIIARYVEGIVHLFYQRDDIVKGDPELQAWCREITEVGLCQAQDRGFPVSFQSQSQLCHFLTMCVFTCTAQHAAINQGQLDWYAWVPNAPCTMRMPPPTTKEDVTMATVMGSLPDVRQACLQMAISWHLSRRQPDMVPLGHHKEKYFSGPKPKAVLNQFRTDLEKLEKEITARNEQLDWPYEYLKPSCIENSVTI
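Hydroperoxide product was detected by ferrous iron/xylenol orange as the 573 to 405 nm absorbance ratio. Arachidonic acid at 40 uM (final) was turned over for 30 min at room temperature by 150 nM human 12hLO, pH 7.0 Hepes buffer, after 15 min compound preincubation.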
RORg inh = blocks mouse ROR gamma transcriptional activity | AID 2551 | P51450 | Potency, µM (top dose mostly 53.6 µM), usual class: inhibitors | Drosophila S2 Gal4-RORgamma UAS-luciferase reporter, 20 h | 310,000 compounds, 5.4% hits; also: nearly all actives have a fitted effect of over 60% in size
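Luminescence from a UAS-regulated Photinus luciferase reporter in stably transfected Drosophila Schneider cells is measured; decreased signal marks ROR gamma inhibition. Fusion expression is induced by 700 uM copper sulfate for 20 hr.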
ELG1 DNA repair = ELG1-dependent DNA repair inhibition | HEK293T ELG1-luciferase reporter, luminescence, 16 h; DNA damage induced by 5-fluorouridine | Potency, µM (top dose mostly 46.1 µM), usual class: inhibitors | 330,000 compounds, 2.3% hits; also: nearly all actives have a fitted effect of over 55% in size
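Luminescence from the luciferase reporter, measured 30 min after ONE-Glo reagent at room temperature, was the read-out. Beforehand, 2,000 cells per well were exposed for 16 hr at 37 °C to 5-fluorouridine together with compound or vehicle.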
DT40 TDP1 no CPT = qHTS for Inhibitors of human tyrosyl-DNA phosphodiesterase 1 (TDP1): qHTS in cells in absence of CPT | DT40 Tdp1-/- hTDP1 cells, no CPT, ATP luminescence, 48 h | Potency, µM (titrated, usually from 46.2 µM), most hits filed as inhibitors | 420,000 compounds, 15% hits; also: nearly all actives have a fitted effect of over 55% in size
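Chicken DT40 Tdp1-/- cells stably complemented with human TDP1 were seeded at 400 cells/well with DMSO in place of 20 nM camptothecin. After compound pinning, cells grew at least 48 hr at 37 °C; viability read by CellTiter-Glo luminescence.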
TDP1 cell CPT = DT40-hTDP1 cell growth loss with CPT; 420,000 compounds, 12% hits; chicken DT40 Tdp1-/-;hTDP1 cells + 20 nM CPT, ATP luminescence, 48 h; Potency, µM (doses to about 46.2 µM), most hits filed as inhibitors; also: nearly all actives have a fitted effect of over 55% in size
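Chicken DT40 Tdp1-/- cells stably complemented with human TDP1 were seeded at 400 cells/well in medium containing 20 nM camptothecin, exposed to pin-transferred compounds, and grown at 37 °C for at least 48 hr. Viability was read as ATP luminescence.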
VP16 counter = counter-screen for ROR gamma inhibitors: Gal4-VP16 reporter; Drosophila S2 Gal4-VP16 UAS-luciferase, luminescence, 20 h; Potency, µM (doses to about 53.6 µM), most hits filed as inhibitors; 310,000 compounds, 3.5% hits; AID 2546;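 also: Gal4-VP16 expression switched on by copper sulfate through the metallothionein promoter; nearly all actives have a fitted effect of over 50% in size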
Large screens that a line does not name were inactive. Calls follow the shape of the dose curve; as a rule, active = well fitted curve in the direction sought with a large enough effect; inconclusive = small, poorly fitted or top-dose-only effect, or another doubt; inactive = no such curve, though single readings can be large; an effect the other way counts as inactive or inconclusive.

Cc1ccc(C)c(NC(=O)N2CCC(Oc3ncccc3C(=O)N3CCCCC3)C2)c1 (stereo not drawn)	none (no result: RORg inh, ELG1 DNA repair, DT40 TDP1 no CPT, TDP1 cell CPT, VP16 counter)
COC(=O)c1ccc2nc(Nc3nc4ccc(F)cc4s3)sc2c1	RORg inh 0.141µM, ELG1 DNA repair inconclusive, DT40 TDP1 no CPT inconclusive, VP16 counter 3.55µM
CCN(C(=O)c1cc2c(=O)[nH]c3ccc(C)cc3c2s1)c1ccc(OC)cc1	ELG1 DNA repair inconclusive, DT40 TDP1 no CPT 9.2µM, TDP1 cell CPT 29.1µM
CC(=O)c1ccc(NC(=S)Nc2cccc3ccccc23)cc1	12-LOX inh inconclusive, RORg inh 14µM, ELG1 DNA repair inconclusive, TDP1 cell CPT inconclusive, VP16 counter inconclusive
O=C1CCSc2c1cccc2C(=O)NCC1CCN(Cc2ccc(Cl)cc2)CC1	none (no result: RORg inh, ELG1 DNA repair, DT40 TDP1 no CPT, TDP1 cell CPT, VP16 counter)
COCCN(C(=O)c1cc2c(s1)CCC(C)C2)c1c(N)n(CC(C)C)c(=O)[nH]c1=O (stereo not drawn)	none (no result: RORg inh, ELG1 DNA repair, DT40 TDP1 no CPT, TDP1 cell CPT, VP16 counter)
COc1cc(NC(=O)CCn2ccnc2)cc(OC)c1OC	none (no result: RORg inh, ELG1 DNA repair, DT40 TDP1 no CPT, TDP1 cell CPT, VP16 counter)
CN(C)Cc1cc(C[C@@H]2C[C@H](N(Cc3ccco3)Cc3ccco3)C2(C)C)no1	none (no result: RORg inh, ELG1 DNA repair, DT40 TDP1 no CPT, TDP1 cell CPT, VP16 counter)
Cc1ccccc1-c1noc(-c2ccccc2C(=O)NCc2ccco2)n1	12-LOX inh inconclusive, ELG1 DNA repair inconclusive, DT40 TDP1 no CPT 18µM, TDP1 cell CPT inconclusive
CCc1ccc(NC(=O)Cn2c(=O)c(-c3noc(CC)n3)c3n(c2=O)CCCCC3)cc1	none (no result: RORg inh, ELG1 DNA repair, DT40 TDP1 no CPT, TDP1 cell CPT, VP16 counter)
Cc1ccc(NC(=S)c2ccncc2)c(C)c1	RORg inh inconclusive
O=C(NCCO)c1cc2c([nH]c3ccccc32)c(-c2ccc(F)cc2)n1	ELG1 DNA repair inconclusive, DT40 TDP1 no CPT 16µM, TDP1 cell CPT inconclusive
CCn1c(O)c(/C=N/N=C2CCCCC2)c2cc(C3=NNC(=O)CC3)ccc21	DT40 TDP1 no CPT 10.3µM, TDP1 cell CPT 8.2µM
CC(=O)NC(CC(=O)NCCN1C(=O)S/C(=C\c2ccccc2)C1=O)c1ccccc1 (stereo not drawn)	DT40 TDP1 no CPT inconclusive, TDP1 cell CPT 21µM
O=C(CNc1ccc(F)cc1)N/N=C1\CCCc2ccccc21	DT40 TDP1 no CPT inconclusive
Cc1ccc(Cn2c(=O)n(CCCC(=O)NCc3ccc4c(c3)OCO4)c(=O)c3ccccc32)cc1	none (no result: RORg inh, ELG1 DNA repair, DT40 TDP1 no CPT, TDP1 cell CPT, VP16 counter)
